Screening results from PubChem.
aSyn 5UTR act: Activators working through SNCA 5'UTR binding (MLPCN); alpha-synuclein 5'UTR reporter, activators screen; activity score, % (tested at 7.5 µM), hits read low; 7.1% of 300,000 active; AID 1814; in the data active means activity score below about -60%
Starred values were filed as active, the others as inactive. Not all results are given here.

SMILES	aSyn 5UTR act
COc1cc2c(cc1O)CC[C@@H]1[C@@H]2CC[C@]2(C)[C@@H](O)CC[C@@H]12	75
CCOc1ccc(NC(=S)Nc2cccc3ccccc23)cc1	-63*
COc1cccc(NC(=S)Nc2cccnc2)c1	-93*
O=C(CSc1ccc(C(F)(F)F)cc1[N+](=O)[O-])Nc1ccccc1	-75*
Cc1csc(NC(=O)Cc2ccccc2Cl)n1	-99*
O=C(Nc1nccs1)c1ccc(NC(=O)c2ccco2)cc1	-142*
CCn1ccnc1CNC(=O)c1ccc2oc(CCCc3ccccc3)nc2c1	-75*
CN(C)c1ccc(NC(=O)CCCc2ccccc2)cc1	-120*
COc1ccc2cnn(-c3ccc(C)cc3)c(=O)c2c1OC	-115*
O=C(O)c1cccc(-n2cc(-c3cccc(C(F)(F)F)c3)cn2)c1	-128*
Cc1ccccc1-c1nc2ccccc2[nH]1	-134*
O=C(Nc1cc2c(cc1Cl)OCCCO2)c1ccccc1	-151*
O=C(c1ccccc1)c1cccc(NC(=O)c2ccco2)c1	-120*
Cc1cc(N)c(-n2cc3c(=O)n(C)c(=O)n(C)c3c2)cc1C	-134*
O=C1c2ccccc2C(O)N1c1ccc(Cl)cc1 (stereo not drawn)	-67*
Nc1ccccc1Nc1cc(-c2ccccc2)[nH]n1	-171*
CCOc1ccccc1-c1nn2c(Cc3ccccc3)nnc2s1	-66*
COc1cccc(-c2nnc(NC(=O)c3ccco3)s2)c1	-97*
Cc1ccsc1/C=N/NC(=O)c1c[nH]c2ccccc12	-122*
CC(/C=N\NC(=O)c1cc(C)oc1C)=C\c1ccccc1	-119*
O=C(COc1ccccc1Cl)Nc1ccc2oc(=O)ccc2c1	-72*
CCCCOc1ccc(-c2ncc(N)cn2)cc1	-95*
O=C(Nc1cccc(NC(=O)c2ccccc2Cl)c1)c1ccc([N+](=O)[O-])o1	86
O=C(NC(c1ccc(Cl)cc1)c1cc(Cl)c2cccnc2c1O)c1cccnc1 (stereo not drawn)	98
COCCOC(=O)c1[nH]c2c(c1C)C(=O)CC(c1cccs1)C2 (stereo not drawn)	64
SMILES	aSyn 5UTR act
S=c1nc(-c2ccccc2)oc2c1CCCC2	-144*
O=[N+]([O-])c1cc(-c2nc(-c3ccncc3)no2)ccc1Cl	-79*
COc1ccccc1-c1nc(COc2ccc(Cl)cc2Cl)no1	-204*
N=c1c2ccccc2nnn1-c1ccc(C(F)(F)F)cc1	-147*
O=C(Nc1ccc(NC(=O)c2cc3ccccc3o2)cc1)c1ccco1	-95*
Cc1cc(O)c(C(=O)/C=C/c2ccccc2Br)c(=O)o1	-171*
Cn1cccc1/C=C1\SC(=O)N(c2ccccc2)C1=O	-115*
O=C(CSc1ncccn1)c1ccccc1Br	-64*
Cc1cc(NCc2ccccc2)n2ncc(-c3ccccc3)c2n1	-72*
O=C(Nc1cccnc1)c1cc2cc(Br)ccc2o1	-116*
Cc1cnc(NC(=O)c2sc3ccccc3c2Cl)s1	59
CC(Sc1nnc(NCc2ccccc2)s1)C(=O)Nc1ccc2c(c1)C(=O)c1ccccc1C2=O (stereo not drawn)	-165*
O=C1NC(c2ccc(Cl)cc2)Nc2ccccc21 (stereo not drawn)	-62*
Cc1ccc2oc(=O)c(/C=C(\O)c3ccccc3)nc2c1	-79*
COc1cc([N+](=O)[O-])ccc1NC(=O)Nc1ccc2c(c1)OCCO2	-72*
CC(C)OC(=O)c1ccc(N2CCN(c3ccccc3F)CC2)nc1	-68*
c1ccc(CNc2c3ccccc3nc3ccccc23)cc1	-332*
O=C(O)c1cccc(N/N=C/C2=C(Cl)c3cc(Cl)ccc3SC2)c1	-103*
CC(=O)c1sc(NC(=O)c2cccs2)nc1C	-98*
COc1ccc(N2C(=O)c3ccccc3NC2c2ccc(OC)c(COc3ccccn3)c2)cc1 (stereo not drawn)	-77*
C=CCn1c(N/N=C/c2ccc(O)cc2)nc2ccccc2c1=O	-134*
CC1CC1C(=O)OCc1cc(=O)n2cc(Br)ccc2n1 (stereo not drawn)	-148*
Cc1csc(NC(=O)c2ccc[nH]c2=O)n1	-85*
NNC(=O)c1cc2sccc2s1	-80*
CC(C)Cc1nnc(NC(=O)c2ccc([N+](=O)[O-])cc2)s1	-95*
SMILES	aSyn 5UTR act
Cc1[nH]c2ccccc2c1/C=N/Nc1nc2ccccc2[nH]1	-228*
O=C(NC1CCCCCC1)c1c(O)c2ccccc2[nH]c1=O	-132*
Cc1ccc(NC(=O)Cn2nnc(-c3ccccc3NC(=O)c3cccs3)n2)cc1	67
O=C(Nc1nc2c(Cl)ccc(Cl)c2s1)c1ccco1	-184*
CC1=C/C(=C(/c2cc(C)c(O)c(Br)c2)c2ccccc2S(=O)(=O)O)C=C(Br)C1=O	61
Cc1oc2c(c1C(=O)c1ccc(Cl)cc1)C(=O)C(=O)c1ccccc1-2	-87*
CN1C(c2ccc(F)cc2)=CS/C1=C(/C#N)c1nnc(N2CCOCC2)n1-c1ccccc1	-74*
COc1ccc(CC(=O)Nc2ccc(C(C)=O)cc2)cc1	-86*
O=C(N/N=C/c1ccc(N2CCOCC2)cc1)c1ccccn1	-103*
COc1ccc(-c2cc3ncc(C(C)=O)c(C)n3n2)cc1	-137*
CCn1c(=S)[nH]c2scc(-c3cccs3)c2c1=O	-72*
O=C(Oc1ccc2ccc(OC(=O)N3CCCCCC3)cc2c1)N1CCCCCC1	-81*
Cc1ccccc1NC(=O)c1ccccc1O	-118*
CN(C(=O)COC(=O)c1nc(Cl)c(Cl)c(Cl)c1Cl)C1CCS(=O)(=O)C1 (stereo not drawn)	-210*
COC(=O)c1ccc(COc2ccccc2/C=N/NS(=O)(=O)c2ccc(C)cc2)cc1	-69*
CCOC(=O)CSc1nc2cc(C)ccc2cc1C#N	-150*
COc1ccc2nc3sc(C(=O)NCc4cccs4)c(N)c3cc2c1	-97*
Cc1ccn2cc(-c3ccc(NC(=O)c4ccco4)cc3)nc2c1	-95*
Cc1cc(C(=O)N/N=C2\CCCc3ccccc32)c(C)o1	-126*
O=C(NCCc1ccccc1)C(=O)c1c[nH]c2ccccc12	-200*
C/C(=N\NC(=O)C(c1ccccc1)c1ccccc1)c1ccccn1	80
O=c1[nH][nH]c(-c2ccccc2O)c1C(C[N+](=O)[O-])c1ccc(Br)cc1 (stereo not drawn)	-95*
CC(C)(C)c1ccc(C(=O)CS(=O)(=O)c2ccccc2)cc1	-133*
O=Cc1cccc(OCc2cccc3ccccc23)c1	-117*
Cc1ccc(S(=O)(=O)N2CCCCC2)cc1NC(=O)c1ccc2ccccc2n1	-122*
SMILES	aSyn 5UTR act
O=c1nc2c(-c3ccccc3F)n[nH]n2c2ccccc12	-146*
Cc1csc(N/N=C\c2cccnc2)n1	-116*
O=C(CNC(=O)c1ccccc1Cl)OCC(=O)N1CCc2ccccc21	-117*
COc1cccc(-c2nn(C)c3sc(C(=O)NCCCN(C)Cc4ccccc4)cc23)c1	-76*
Cc1ccc(C(=O)CC(c2cccs2)S(=O)(=O)c2ccc(C)cc2)cc1 (stereo not drawn)	-118*
O=c1c(-c2ccc(F)cc2)coc2cc(O)ccc12	-94*
Cc1ccc2nc(-c3ccc(NC(=S)NC(=O)CC(C)C)cc3)sc2c1	-178*
O=C(NCC1CCCO1)c1ccc(N2CCCCC2)nc1 (stereo not drawn)	-83*
CCOc1cc(NC(=S)N2CCC(C(N)=O)CC2)c(C(=O)OC)cc1OCC	32
O=C(Nc1cccc(Cl)c1)OCCOc1ccccc1	-140*
CCCc1cc(=O)n2[nH]c(-c3cccc(Br)c3)cc2n1	-181*
CCN(CC)c1ccc(NC(=S)NC(=O)c2ccco2)cc1	-214*
Fc1ccccc1-c1nc(-c2ccc(Br)o2)no1	-74*
O=C(Nc1nnc(C2CCCCC2)s1)c1cccs1	-163*
